Assay outcomes deposited in PubChem BioAssay by several laboratories.
A selection: hits, their analogues and other compounds. The true share with any hit is near 27%.
CYP2C9 inhib: inhibitors of human CYP2C9; actives 20% (n = 96,000); P11712; inhibition, % at 5 µM; AID 777; CYP2C9 Supersomes, luciferin-H conversion, luminescence;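 active means blocking of liver enzyme CYP2C9 beyond about 50% at 5 µM, limit read from the data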
Target sequence (P11712 whole entry, looked up): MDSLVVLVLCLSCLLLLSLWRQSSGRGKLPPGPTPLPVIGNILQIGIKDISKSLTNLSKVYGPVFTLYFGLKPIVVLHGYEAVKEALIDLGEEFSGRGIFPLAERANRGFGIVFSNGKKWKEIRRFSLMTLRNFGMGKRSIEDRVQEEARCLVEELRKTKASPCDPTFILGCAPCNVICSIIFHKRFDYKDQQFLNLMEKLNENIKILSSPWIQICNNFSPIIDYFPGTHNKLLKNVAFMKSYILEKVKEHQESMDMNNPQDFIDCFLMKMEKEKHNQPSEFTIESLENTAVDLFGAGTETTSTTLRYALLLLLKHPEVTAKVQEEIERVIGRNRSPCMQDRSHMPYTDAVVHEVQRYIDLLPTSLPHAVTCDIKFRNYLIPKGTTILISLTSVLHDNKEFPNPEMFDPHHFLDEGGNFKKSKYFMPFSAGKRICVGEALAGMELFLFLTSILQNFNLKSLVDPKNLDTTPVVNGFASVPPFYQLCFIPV
CYP2C19 activ: increases human CYP2C19 enzyme activity; P33261; recombinant CYP2C19, luciferin-H EGE luminescence; stronger effect = higher value; 0 = fully inhibited enzyme, 1 = untreated enzyme; activation factor at 5 µM; 96,000 tested, under 10 active;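 active means activation factor of at least 2 at 5 µM in the primary screen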
CYP2C19 inh: inhibitors of human CYP2C19. P33261. CYP2C19 Supersomes, luciferin-H EGE luminescence, 30 min. inhibition, % at 5 µM. actives 21% (n = 96,000);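 active means CYP2C19 inhibition above a set limit at 5 µM in the primary screen, cut at about 50% in these data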
CYP2C9 act: activators of human CYP2C9; activation factor at 5 µM; recombinant CYP2C9, luciferin-H conversion, luminescence; stronger effect = higher value; factor 1 = untreated enzyme, 0 = blocked; AID 1024; actives 1.4% (n = 96,000);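 active means activation factor of 2 or more for CYP2C9 at a 5 µM dose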
Cav32 inh: blocks human Cav3.2 T-type calcium channel; Cav3.2-expressing cells, Fluo-4 calcium fluorescence FDSS; stronger effect = lower value; O95180; B-score at 10 µM; actives 4% (n = 100,000); AID 449739;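 active means single-dose well whose peak fluorescence ratio is a statistical outlier from its plate by either plate-standardised score or position-corrected B-score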
Of the large screens only hits and unclear results are named; the others gave an inactive call.

OCCNc1nc(SCc2ccccc2)nc2sc3c(c12)CCC3	CYP2C9 inhib 68 (no result: Cav32 inh)
CCC(C)C(NC=C1C(=O)OC(C)(C)OC1=O)C(=O)O (centres undefined)	none
Cc1[nH]c(=O)[nH]c(=O)c1S(=O)(=O)N1CCCC(C(=O)N2CCN(c3ccccc3Cl)CC2)C1 (centres undefined)	none
N/C(Cc1ccc(Cl)cc1)=N\OC(=O)c1cccc2ccccc12	CYP2C9 act 2
COC(=O)c1cc(Br)ccc1OC(=O)c1cccnc1	none
Cc1c(Cl)cccc1NC(=S)NN1CCOCC1	CYP2C19 inh 67
CCOC(=O)N1CCC(N2Cc3cccc(C(=O)NCc4ccccc4OC)c3C2=O)CC1	none (no result: CYP2C9 inhib, CYP2C19 activ, CYP2C19 inh, CYP2C9 act)
O=C(Nc1ccc(O)cc1)C1CC=CCC1 (centres undefined)	none
COc1ccc(S(=O)(=O)N(CC(=O)N/N=C/c2cccs2)c2cc(C)cc(C)c2)cc1OC	CYP2C9 inhib 60, CYP2C19 inh 53
COc1ccc(N(CC(=O)NCCSC2CCCCC2)S(C)(=O)=O)c(OC)c1	none
Cc1cc(NC(=O)CSc2n[nH]c(CC(C)C)n2)no1	none
CCOc1ccc(-c2cc(CCCC(=O)NCCc3ccc(OC)c(OC)c3OC)no2)cc1	CYP2C9 inhib 66
COc1ccc(S(=O)(=O)N(C)CC(=O)NC2CCCCC2)cc1Cl	CYP2C19 inh 53, CYP2C9 act 2.4
CCCn1nnnc1SCC(=O)N1CCCc2ccccc21	CYP2C19 inh 83
CCOc1ccccc1N(CC(=O)Nc1ccccc1C(=O)O)S(C)(=O)=O	CYP2C9 inhib 97
CCOC(=O)C1CCCN(Cc2ccc(OCC)cc2)C1 (centres undefined)	CYP2C19 inh 76
CCCCn1nnnc1SCC(=O)Nc1ccc2c(c1)OCCO2	CYP2C9 inhib 59, CYP2C19 inh 67
C=CCn1c(-c2ccccc2)ccc(C#N)c1=O	none
O=C(Nc1ccc2c(c1)OCO2)c1cnn2c(C(F)(F)F)cc(-c3ccco3)nc12	none
Cc1onc(-c2ccccc2)c1C(=O)NCc1cccnc1	CYP2C19 inh 59
Cc1ccc(SCC(=O)NCCN2C(=O)CSC2=O)cc1C	CYP2C19 inh 97
COc1ccc(C(c2nnnn2Cc2cccs2)N2CCN(c3ccccc3F)CC2)cc1OC (centres undefined)	none
CCn1nnnc1NCc1ccc(N2CCCC2)cc1	CYP2C9 inhib 81, CYP2C19 inh 79 (no result: Cav32 inh)
Cn1c(NC(=O)C2CCCO2)cc(=O)n(C)c1=O (centres undefined)	CYP2C9 inhib 66
O=C(C1CC(=O)N(c2ccccc2)C1)N1CCN(C2=NS(=O)(=O)c3ccccc32)CC1 (centres undefined)	none
O=C(c1ccco1)N1CCN(S(=O)(=O)c2ccc(Oc3ccccc3)cc2)CC1	CYP2C9 inhib 84, CYP2C19 inh 54
C=CCNC1=C(Cl)C(=O)N(c2cccc(Cl)c2Cl)C1=O	CYP2C19 inh 90
CCOC(=O)N1CCN(c2nc(-c3cccs3)cc(C(F)(F)F)n2)CC1	none
CCOC(=O)N1CCN(CCC(=O)c2ccc(Cl)cc2)CC1	CYP2C9 inhib 64
COC(=O)CN(c1ccc(OC)cc1)S(=O)(=O)c1c(C)noc1C	none
O=c1cc(-c2ccccc2)[nH]n1-c1ccc([N+](=O)[O-])cc1	Cav32 inh -4
Cc1cc2oc(=O)cc(CSc3nc(N)cc(N)n3)c2cc1C(C)C	CYP2C9 inhib 77
Cc1cccc(N2C(=O)CC(Sc3nnc(C)s3)C2=O)c1 (centres undefined)	none (no result: CYP2C9 inhib, CYP2C19 activ, CYP2C19 inh, CYP2C9 act)
O=C(O)C1SCCN1S(=O)(=O)c1ccc2ccccc2c1 (centres undefined)	none (no result: CYP2C9 inhib, CYP2C19 activ, CYP2C19 inh, CYP2C9 act)
O=C(c1cccc2c1C(=O)N(Cc1cccnc1)C2)N1CCN(c2ccccc2)CC1	none
COc1ccc(NC(=O)C(C)NS(=O)(=O)c2ccc(NC(C)=O)cc2)cc1Cl (centres undefined)	none (no result: CYP2C9 inhib, CYP2C19 activ, CYP2C19 inh, CYP2C9 act)
CCCCn1c(SCC(=O)Nc2nccs2)nc2ccccc2c1=O	none
CCc1ccc(NC(=O)C(=O)NCCN2CCN(C(=O)c3ccco3)CC2)cc1	none (no result: CYP2C9 inhib, CYP2C19 activ, CYP2C19 inh, CYP2C9 act)
CSCCC(NC(N)=O)C(=O)NCc1ccc(Cl)cc1 (centres undefined)	none
CC(C)(C)NC(=O)NC(=O)CSc1nnc(COc2ccccc2Cl)o1	Cav32 inh -5.98
CCOC(=O)C1CCCN(Cc2nc(N)nc(Nc3ccc(Cl)cc3)n2)C1 (centres undefined)	CYP2C9 inhib 67, CYP2C19 inh 63 (no result: Cav32 inh)
